Assay results from the supplement of paper PMC11732987, “Enantioselective OTUD7B fragment discovery through chemoproteomics screening and high-throughput optimisation” (Communications Chemistry, 2025).

What was measured:
Assay in all cases: log2 ratio of Biotin-Ahx-Ub-VS probe labelling (fragment/DMSO); higher = less target engagement (more negative = stronger competition), active = hit call of the paper (q ≤ 0.05, log2 ratio ≤ -1)
Conditions in all cases: compound concentration: 200 uM; treatment time: 3 h
[1] = target: T1, USP19 (UniProt O94966)
T1 sequence (whole entry): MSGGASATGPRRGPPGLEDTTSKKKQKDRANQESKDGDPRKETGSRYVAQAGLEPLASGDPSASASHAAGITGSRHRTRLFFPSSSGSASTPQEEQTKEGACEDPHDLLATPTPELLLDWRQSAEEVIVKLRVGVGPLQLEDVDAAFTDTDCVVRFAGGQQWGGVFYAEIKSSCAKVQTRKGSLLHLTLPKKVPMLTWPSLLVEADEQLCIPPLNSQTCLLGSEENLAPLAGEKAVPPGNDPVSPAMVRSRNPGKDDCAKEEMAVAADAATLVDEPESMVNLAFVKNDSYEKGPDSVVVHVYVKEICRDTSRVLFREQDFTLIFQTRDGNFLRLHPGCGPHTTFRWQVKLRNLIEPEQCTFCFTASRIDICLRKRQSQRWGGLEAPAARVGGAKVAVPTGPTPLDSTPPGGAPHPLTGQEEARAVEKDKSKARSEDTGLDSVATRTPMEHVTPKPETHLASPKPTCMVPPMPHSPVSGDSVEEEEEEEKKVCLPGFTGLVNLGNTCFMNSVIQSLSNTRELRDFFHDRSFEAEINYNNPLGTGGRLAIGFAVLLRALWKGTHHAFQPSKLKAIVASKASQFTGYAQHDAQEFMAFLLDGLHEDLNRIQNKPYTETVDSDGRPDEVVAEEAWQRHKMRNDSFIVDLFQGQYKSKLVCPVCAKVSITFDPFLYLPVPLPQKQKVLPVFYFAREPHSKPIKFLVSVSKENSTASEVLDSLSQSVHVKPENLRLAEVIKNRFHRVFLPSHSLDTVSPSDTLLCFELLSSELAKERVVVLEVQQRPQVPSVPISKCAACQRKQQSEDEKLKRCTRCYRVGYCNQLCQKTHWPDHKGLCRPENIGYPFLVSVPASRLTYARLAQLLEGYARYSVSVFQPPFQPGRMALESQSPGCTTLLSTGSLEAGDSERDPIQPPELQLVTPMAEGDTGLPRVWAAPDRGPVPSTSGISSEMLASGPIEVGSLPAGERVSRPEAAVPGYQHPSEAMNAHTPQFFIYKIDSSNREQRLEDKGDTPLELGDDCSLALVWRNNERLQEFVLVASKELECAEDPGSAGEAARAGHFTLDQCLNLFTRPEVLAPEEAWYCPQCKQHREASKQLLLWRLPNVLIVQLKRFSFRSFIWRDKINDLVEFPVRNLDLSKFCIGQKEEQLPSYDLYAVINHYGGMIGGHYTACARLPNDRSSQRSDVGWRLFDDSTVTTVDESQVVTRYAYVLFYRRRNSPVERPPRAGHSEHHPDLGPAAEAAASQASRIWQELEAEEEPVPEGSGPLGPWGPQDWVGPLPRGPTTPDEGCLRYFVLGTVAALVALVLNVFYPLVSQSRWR
Method in brief: (§1)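 The table lists average log2 ratios of fragment over vehicle, from an unpaired t-test on global-median-normalised Spectronaut label-free quantities. Proteins with ≥2 unique peptides were used. Samples were HEK293T lysate (495 µg) treated in triplicate with fragment at 200 µM or vehicle for 3 h, then with Biotin-Ahx-Ub-VS (0.5 µM final) for 1 h, with labelled DUBs NeutrAvidin-enriched and run by diaPASEF LC-MS/MS.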

[2] = target: T2, USP22 (UniProt Q9UPT9)
T2 sequence (whole entry): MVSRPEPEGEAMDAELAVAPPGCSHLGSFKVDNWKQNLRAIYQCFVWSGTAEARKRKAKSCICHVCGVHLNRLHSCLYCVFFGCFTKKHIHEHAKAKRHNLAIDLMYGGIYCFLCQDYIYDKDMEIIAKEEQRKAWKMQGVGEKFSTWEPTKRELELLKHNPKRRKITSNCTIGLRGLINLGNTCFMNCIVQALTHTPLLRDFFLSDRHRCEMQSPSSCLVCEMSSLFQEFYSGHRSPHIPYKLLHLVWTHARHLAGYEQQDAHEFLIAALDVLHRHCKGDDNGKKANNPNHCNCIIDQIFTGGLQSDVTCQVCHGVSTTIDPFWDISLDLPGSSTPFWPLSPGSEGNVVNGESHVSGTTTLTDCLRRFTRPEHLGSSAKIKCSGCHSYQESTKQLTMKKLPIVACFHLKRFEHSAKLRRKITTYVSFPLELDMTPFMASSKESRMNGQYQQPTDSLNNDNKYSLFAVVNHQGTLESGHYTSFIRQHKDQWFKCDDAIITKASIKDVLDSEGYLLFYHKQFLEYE
Method in brief: as §1

[3] = target: USP24 (UniProt Q9UPU5)
USP24, sequence (Q9UPU5 whole entry): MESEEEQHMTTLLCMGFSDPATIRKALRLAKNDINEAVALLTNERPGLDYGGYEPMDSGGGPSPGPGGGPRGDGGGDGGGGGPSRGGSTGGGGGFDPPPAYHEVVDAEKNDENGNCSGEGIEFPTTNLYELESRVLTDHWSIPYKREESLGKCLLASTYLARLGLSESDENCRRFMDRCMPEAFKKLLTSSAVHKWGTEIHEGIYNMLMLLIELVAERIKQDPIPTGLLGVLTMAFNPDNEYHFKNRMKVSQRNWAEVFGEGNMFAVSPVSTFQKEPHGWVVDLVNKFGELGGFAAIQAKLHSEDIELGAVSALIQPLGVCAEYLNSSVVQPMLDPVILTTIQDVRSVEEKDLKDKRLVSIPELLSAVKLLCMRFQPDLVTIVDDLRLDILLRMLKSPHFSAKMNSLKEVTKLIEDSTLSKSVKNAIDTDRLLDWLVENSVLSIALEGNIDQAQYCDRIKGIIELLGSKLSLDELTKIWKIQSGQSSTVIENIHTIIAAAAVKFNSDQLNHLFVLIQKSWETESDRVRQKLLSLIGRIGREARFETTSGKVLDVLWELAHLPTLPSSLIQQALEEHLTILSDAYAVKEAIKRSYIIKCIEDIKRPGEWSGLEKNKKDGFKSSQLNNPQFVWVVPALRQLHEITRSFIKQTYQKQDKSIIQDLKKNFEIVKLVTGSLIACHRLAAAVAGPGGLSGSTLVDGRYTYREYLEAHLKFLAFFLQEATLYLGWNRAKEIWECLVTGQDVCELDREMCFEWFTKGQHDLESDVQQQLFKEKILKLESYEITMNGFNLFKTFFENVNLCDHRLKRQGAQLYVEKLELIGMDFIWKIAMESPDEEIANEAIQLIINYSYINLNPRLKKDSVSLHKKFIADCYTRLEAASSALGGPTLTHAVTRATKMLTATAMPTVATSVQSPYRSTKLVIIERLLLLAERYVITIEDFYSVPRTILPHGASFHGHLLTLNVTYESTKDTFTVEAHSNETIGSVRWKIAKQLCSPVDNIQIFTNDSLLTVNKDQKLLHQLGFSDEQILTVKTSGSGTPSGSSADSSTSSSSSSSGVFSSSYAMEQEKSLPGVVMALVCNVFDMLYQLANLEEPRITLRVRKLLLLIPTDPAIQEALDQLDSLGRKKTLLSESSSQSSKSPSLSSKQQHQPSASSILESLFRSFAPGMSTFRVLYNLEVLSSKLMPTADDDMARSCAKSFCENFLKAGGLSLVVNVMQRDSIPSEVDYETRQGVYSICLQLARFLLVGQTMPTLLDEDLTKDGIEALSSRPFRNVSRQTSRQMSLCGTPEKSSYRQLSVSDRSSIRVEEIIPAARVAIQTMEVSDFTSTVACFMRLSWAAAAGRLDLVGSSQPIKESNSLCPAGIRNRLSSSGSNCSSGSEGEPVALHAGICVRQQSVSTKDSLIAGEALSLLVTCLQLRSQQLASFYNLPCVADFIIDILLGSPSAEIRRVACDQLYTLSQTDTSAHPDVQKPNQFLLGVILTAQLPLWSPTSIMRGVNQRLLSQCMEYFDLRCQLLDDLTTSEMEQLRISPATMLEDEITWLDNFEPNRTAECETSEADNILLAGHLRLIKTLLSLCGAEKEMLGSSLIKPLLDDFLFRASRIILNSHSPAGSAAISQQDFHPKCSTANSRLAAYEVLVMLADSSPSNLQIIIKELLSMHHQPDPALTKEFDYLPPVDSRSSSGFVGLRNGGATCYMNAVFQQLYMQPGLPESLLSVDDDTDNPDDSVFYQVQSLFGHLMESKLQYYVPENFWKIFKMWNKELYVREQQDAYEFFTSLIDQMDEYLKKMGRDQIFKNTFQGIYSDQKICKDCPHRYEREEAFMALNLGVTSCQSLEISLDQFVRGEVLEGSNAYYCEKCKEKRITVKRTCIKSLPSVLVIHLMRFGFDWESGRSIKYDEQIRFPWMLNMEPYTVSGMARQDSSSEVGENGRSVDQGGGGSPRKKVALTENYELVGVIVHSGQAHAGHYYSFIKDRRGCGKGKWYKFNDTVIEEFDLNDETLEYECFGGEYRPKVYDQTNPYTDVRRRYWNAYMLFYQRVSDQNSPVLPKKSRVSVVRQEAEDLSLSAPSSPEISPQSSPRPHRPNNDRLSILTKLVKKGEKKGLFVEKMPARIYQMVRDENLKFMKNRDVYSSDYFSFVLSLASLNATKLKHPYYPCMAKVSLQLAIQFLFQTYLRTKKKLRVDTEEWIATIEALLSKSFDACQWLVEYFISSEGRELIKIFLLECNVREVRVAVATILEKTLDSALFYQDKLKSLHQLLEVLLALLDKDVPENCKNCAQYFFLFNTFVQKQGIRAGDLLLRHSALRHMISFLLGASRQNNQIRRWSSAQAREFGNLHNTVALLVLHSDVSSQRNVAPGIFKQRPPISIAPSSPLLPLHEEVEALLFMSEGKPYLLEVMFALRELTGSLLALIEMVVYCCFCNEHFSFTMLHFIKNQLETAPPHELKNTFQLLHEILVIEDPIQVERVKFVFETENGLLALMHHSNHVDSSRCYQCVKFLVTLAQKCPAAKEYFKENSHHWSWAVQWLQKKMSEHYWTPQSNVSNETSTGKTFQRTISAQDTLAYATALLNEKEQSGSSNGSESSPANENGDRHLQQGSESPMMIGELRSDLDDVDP
Method in brief: as §1

[4] = target: T3, USP25 (UniProt Q9UHP3)
T3 sequence (whole entry): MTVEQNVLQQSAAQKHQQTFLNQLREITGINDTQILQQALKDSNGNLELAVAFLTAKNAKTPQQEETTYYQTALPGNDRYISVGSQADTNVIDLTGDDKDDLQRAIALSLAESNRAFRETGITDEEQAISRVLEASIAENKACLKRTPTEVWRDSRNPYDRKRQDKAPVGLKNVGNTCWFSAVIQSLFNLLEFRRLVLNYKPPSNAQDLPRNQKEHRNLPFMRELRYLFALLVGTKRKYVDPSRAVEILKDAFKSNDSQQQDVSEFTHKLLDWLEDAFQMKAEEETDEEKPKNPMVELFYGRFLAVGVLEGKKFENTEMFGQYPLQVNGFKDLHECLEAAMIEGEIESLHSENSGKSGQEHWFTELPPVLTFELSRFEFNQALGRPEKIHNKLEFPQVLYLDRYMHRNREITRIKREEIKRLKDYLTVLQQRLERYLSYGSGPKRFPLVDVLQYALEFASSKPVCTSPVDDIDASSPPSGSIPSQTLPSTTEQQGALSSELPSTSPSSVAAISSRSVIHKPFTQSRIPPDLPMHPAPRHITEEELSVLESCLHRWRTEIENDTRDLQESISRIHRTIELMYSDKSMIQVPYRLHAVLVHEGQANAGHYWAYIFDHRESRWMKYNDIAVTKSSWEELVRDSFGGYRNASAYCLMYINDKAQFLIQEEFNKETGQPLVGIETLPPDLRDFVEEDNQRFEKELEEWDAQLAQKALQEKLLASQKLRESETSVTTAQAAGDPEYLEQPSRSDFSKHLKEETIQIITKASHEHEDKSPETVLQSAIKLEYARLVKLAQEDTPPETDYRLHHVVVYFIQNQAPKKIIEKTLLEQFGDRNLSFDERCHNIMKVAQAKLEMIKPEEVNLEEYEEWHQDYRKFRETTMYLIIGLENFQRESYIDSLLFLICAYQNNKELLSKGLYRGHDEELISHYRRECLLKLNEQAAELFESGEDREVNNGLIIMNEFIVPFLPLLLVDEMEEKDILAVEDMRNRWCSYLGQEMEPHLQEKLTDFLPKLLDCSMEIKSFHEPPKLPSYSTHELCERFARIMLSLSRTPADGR
Method in brief: as §1

[5] = target: T4, USP28 (UniProt Q96RU2)
T4 sequence (whole entry): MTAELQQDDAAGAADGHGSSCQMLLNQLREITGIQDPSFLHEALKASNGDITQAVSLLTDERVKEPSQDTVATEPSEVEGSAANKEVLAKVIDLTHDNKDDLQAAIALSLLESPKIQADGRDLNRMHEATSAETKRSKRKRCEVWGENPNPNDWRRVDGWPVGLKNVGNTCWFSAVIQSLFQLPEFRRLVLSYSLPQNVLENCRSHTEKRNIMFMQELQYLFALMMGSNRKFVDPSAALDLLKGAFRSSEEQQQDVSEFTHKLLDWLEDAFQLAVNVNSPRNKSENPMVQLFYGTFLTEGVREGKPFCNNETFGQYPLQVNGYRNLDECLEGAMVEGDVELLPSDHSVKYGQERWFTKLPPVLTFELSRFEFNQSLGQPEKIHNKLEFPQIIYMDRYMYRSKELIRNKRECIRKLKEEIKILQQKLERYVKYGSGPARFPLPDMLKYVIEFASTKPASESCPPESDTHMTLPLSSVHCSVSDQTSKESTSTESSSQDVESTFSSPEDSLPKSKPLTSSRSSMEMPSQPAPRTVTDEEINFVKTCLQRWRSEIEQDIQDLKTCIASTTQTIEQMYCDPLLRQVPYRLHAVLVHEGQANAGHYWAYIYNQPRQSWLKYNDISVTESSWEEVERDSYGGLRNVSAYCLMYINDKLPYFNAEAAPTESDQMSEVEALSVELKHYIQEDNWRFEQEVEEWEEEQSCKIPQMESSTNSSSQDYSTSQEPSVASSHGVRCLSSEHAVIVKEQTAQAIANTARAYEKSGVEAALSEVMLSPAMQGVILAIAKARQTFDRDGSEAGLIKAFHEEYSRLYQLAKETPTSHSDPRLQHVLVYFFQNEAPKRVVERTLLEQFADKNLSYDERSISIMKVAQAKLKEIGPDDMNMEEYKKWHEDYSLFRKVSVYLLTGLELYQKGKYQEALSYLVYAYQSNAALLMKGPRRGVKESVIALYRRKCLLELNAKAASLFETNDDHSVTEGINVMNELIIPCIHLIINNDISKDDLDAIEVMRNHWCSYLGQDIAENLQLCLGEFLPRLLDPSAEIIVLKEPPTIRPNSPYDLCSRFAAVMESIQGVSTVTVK
Method in brief: as §1

Measured: log2 ratio of Biotin-Ahx-Ub-VS probe labelling

O=C(CCl)NCCc1ccc(F)cc1
inactive: [1] -0.131 | [2] 0.0853 | [3] -0.0496 | [4] -0.326 | [5] -0.328
